Measurements taken from PubChem BioAssay.
Active and inactive are the calls of the source. Cut-off read from the data, not from the text of the source, unless noted: active = inhibition above about 80%; inactive = the rest.

Key:
[1] = growth inhibition, single agent or in combination, cell-based, chromothripsis tumors, cisplatin or BGB combos (AID 1671449); details: LFS_MB_P medulloblastoma cells;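 note: cells exposed for 96 hours; 0% = vehicle DMSO and 100% = killing by high DMSO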
[2] = growth inhibition, single agent and combos, cell-based, chromothripsis tumors, cisplatin or BGB combos (AID 1671450); details: HDN33 neuroblastoma cells, stronger effect = higher value;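 note: cells exposed to compound for four days; 0% = vehicle DMSO and 100% = cell killing by high DMSO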
[3] = growth inhibition, single agents and combos, ICB984, cell-based, cisplatin or BGB combos, synergistic combos for chromothripsis tumors (AID 1671451; call rule not given here;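 note: cells exposed for 96 hours before readout; 0% = vehicle DMSO and 100% = killing by high DMSO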); details: ICB984 medulloblastoma cells, drug combinations, stronger effect = higher value
[4] = growth inhibition, single agents and combos, LFS_MB_1R, cell-based, cisplatin or BGB combos, synergistic combos for chromothripsis tumors (AID 1671452); details: LFS_MB_1R medulloblastoma cells, stronger effect = higher value;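 note: cells exposed for 96 hours before readout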
[5] = growth inhibition, single agents and combos, HTB85, cell-based, BGB or cisplatin IC20 combos, synergistic combos for chromothripsis tumors (AID 1671453); details: HTB85 osteosarcoma cells, drug combinations, stronger effect = higher value;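 note: cells exposed for 96 hours before readout; 0% = vehicle DMSO and 100% = high DMSO killing control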
[6] = growth inhibition, single agents and combos, CRL2098, cell-based, BGB or cisplatin IC20 combos, synergistic combos for chromothripsis tumors (AID 1671454); details: CRL2098 osteosarcoma cells, drug combinations, stronger effect = higher value;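 note: cells exposed for 96 h before readout; 0% = vehicle DMSO and 100% = killing by high DMSO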
[7] = growth inhibition, single agents and combos, HD-MB03, cell-based, BGB or cisplatin IC20 combos, synergistic combos for chromothripsis tumors (AID 1671455; in the data active = inhibition above about 83%;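 note: 0% = vehicle DMSO and 100% = high DMSO as cytotoxic control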); details: HD-MB03 medulloblastoma cells, stronger effect = higher value
[8] = growth inhibition, single agents and combos, UWB1.289, cell-based, BGB or cisplatin combos, synergistic combos for chromothripsis tumors (AID 1671456); details: UWB1.289 ovarian carcinoma cells, stronger effect = higher value;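 note: cells exposed to compound for four days; 0% = vehicle DMSO and 100% = killing by high DMSO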
[9] = growth inhibition, single agents and combos, LFS_MB_2R, cell-based, cisplatin combos, synergistic combos for chromothripsis tumors (AID 1671457); details: LFS_MB_2R medulloblastoma cells, stronger effect = higher value;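 note: cells exposed to compound for four days before readout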
[10] = growth inhibition, MDA-MB-436, cell-based, BGB or cisplatin combos, synergistic combos for chromothripsis tumors (AID 1671458; call rule not given here;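 note: cells exposed for 96 hours; 0% = vehicle DMSO and 100% = killing by high DMSO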); details: MDA-MB-436 breast carcinoma growth inhibition, drug combinations, stronger effect = higher value
[11] = UWB1.289_BRCA1 ovarian cancer growth, cell-based, BGB or cisplatin combinations (AID 1671459); details: UWB1.289 BRCA1 ovarian carcinoma, drug combinations, stronger effect = higher value
[12] = drug combination toxicity in non-malignant astrocytes – cell-based, BGB or cisplatin IC20 combos, cytotoxicity control for chromothriptic childhood tumor combination screen (AID 1671460); details: Human astrocytes, viability inhibition, drug combinations, at 0.5 µM, stronger effect = higher value;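 note: cells exposed to compounds for 96 hours before viability readout; 0% = vehicle and 100% = killing control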
[13] = BT084 cell growth, single and combined drugs, ICGC_MB145, cisplatin and BGB IC40 combos (AID 1671461); details: BT084 medulloblastoma cells, drug combinations, stronger effect = higher value;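 note: cells exposed to drugs for 96 hours; 0% = vehicle DMSO and 100% = high DMSO full killing control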
[14] = RCMB18 cell growth, single agent and combined, cisplatin and BGB IC40 combos (AID 1671462); details: RCMB18 medulloblastoma cells, stronger effect = higher value;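 note: cells exposed to compound for four days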
[15] = CRL1545 cell growth, single agent and combined, cisplatin and BGB IC20 combos (AID 1671464); details: CRL1545 osteosarcoma cells, stronger effect = higher value;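 note: cells exposed to compound for 96 hours before readout; 0% = vehicle DMSO and 100% = high DMSO killing control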
[16] = compounds altering circadian rhythm period length – cell-based, LOPAC library, luminescence reporter (AID 2774; call rule not given here;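 note: values are relative to mean of DMSO wells on each plate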); details: circadian reporter cells, at 7 µM, actives lie on both sides
[17] = at 0.5 µM, stronger effect = higher value
[18] = measured here: combination with BGB IC20, at 0.005 µM
[19] = measured here: combination with BGB IC40, at 0.005 µM
[20] = measured here: combination with BGB IC40, at 0.05 µM
[21] = measured here: combination with cisplatin, at 0.5 µM, stronger effect = higher value
[22] = measured here: combination with cisplatin, at 5 µM, stronger effect = higher value
[23] = measured here: with BGB IC20 combination, at 0.5 µM
[24] = measured here: with cisplatin IC20 combination, at 0.5 µM
[25] = measured here: 5 uM single agent, at 5 µM
[26] = measured here: combination with cisplatin, at 0.5 µM
[27] = measured here: combination with cisplatin, at 5 µM
[28] = measured here: with BGB IC20, at 0.5 µM
[29] = measured here: with BGB IC20, at 5 µM
[30] = measured here: with cisplatin IC20, at 0.5 µM
[31] = measured here: with cisplatin IC20, at 5 µM
[32] = measured here: combination with BGB at IC20, at 0.5 µM
[33] = measured here: combination with cisplatin at IC20, at 0.5 µM
[34] = measured here: combo with BGB at IC20, at 0.5 µM
[35] = measured here: combo with cisplatin at IC20, at 0.5 µM
[36] = measured here: inhibition with BGB combination, at 0.05 µM
[37] = measured here: inhibition with cisplatin combination, at 0.05 µM
[38] = measured here: BGB combination, at 0.5 µM
[39] = measured here: BGB combination, at 5 µM
[40] = measured here: cisplatin combination, at 0.5 µM
[41] = measured here: cisplatin combination, at 5 µM
[42] = BGB combination, concentration series, at 5 µM
[43] = cisplatin combination, concentration series, at 5 µM
[44] = measured here: combo with BGB IC20
[45] = measured here: combo with cisplatin IC20
[46] = cisplatin combination, at 0.5 µM
[47] = measured here: BGB IC40 combination 0.05 uM, at 0.05 µM

With `O=c1[nH]c(=O)n(C2OC(CO)C(O)C2O)cc1F` (centres undefined) the inhibition [1, 17] was -2.55% (inactive), the inhibition [1, 18] was -22.7% and the inhibition [1, 19] was -24.2%. It also gave an inhibition [1, 20] of -0.747%, an inhibition [1, 21] of -21.6% and an inhibition [1, 22] of 22.1%. The inhibition ([2]; BGB combo, at 5 µM) was 98.3%, the inhibition ([2]; at 0.5 µM) was 71.5% (inactive) and the inhibition ([2]; cisplatin combo, at 5 µM) was 97.9%. The inhibition [2, 23] was 69.4%, the inhibition [2, 24] was 68.6% and the inhibition ([2]; single agent, at 5 µM) was 98.1%. The inhibition ([3]; BGB IC20 combo, at 0.005 µM) was 26.6%, the inhibition ([3]; BGB IC40 combo, at 0.005 µM) was 32% and the inhibition ([3]; BGB IC40 combo, at 0.05 µM) was 86.4%. For the same compound, the inhibition ([3]; at 0.5 µM) was -9.47% (inactive), the inhibition ([3]; cisplatin combo, at 0.05 µM) was 86.4% and the inhibition ([3]; cisplatin combo, at 0.5 µM) was -24.4%. The inhibition ([3]; cisplatin combo, at 5 µM) was -10.9%, the inhibition [3, 25] was -6.81% and the inhibition ([4]; at 0.5 µM) was -13.3% (inactive). It also gave an inhibition [4, 20] of -3.21%, an inhibition [4, 26] of -2.35% and an inhibition [4, 27] of 44.8%. For the same compound, the inhibition ([5]; at 0.5 µM) was 22% (inactive), the inhibition [5, 28] was -3.46% and the inhibition [5, 29] was 59.1%. The inhibition [5, 30] was 26.3%, the inhibition [5, 31] was 57.2% and the inhibition ([5]; single agent, at 5 µM) was 76.2%. The inhibition ([6]; at 0.5 µM) was -23.1% (inactive), the inhibition [6, 32] was -14.1% and the inhibition [6, 33] was -20.6%. The inhibition ([7]; at 0.5 µM) was 66.9% (inactive), the inhibition [7, 34] was 71.1% and the inhibition [7, 35] was 54%. The inhibition ([8]; at 0.5 µM) was 33.5% (inactive), the inhibition [8, 36] was -10.9% and the inhibition [8, 37] was 10.1%. The inhibition ([9]; at 0.5 µM) was -12.7% (inactive), the inhibition [9, 26] was -4.31% and the inhibition [9, 27] was 6.83%. The inhibition ([10]; at 0.5 µM) was 45.1% (inactive), the inhibition [10, 38] was 27.6% and the inhibition [10, 39] was 83.1%. It also gave an inhibition [10, 40] of 39.9%, an inhibition [10, 41] of 86.1% and an inhibition [11, 42] of 110%. For the same compound, the inhibition ([11]; at 0.5 µM) was 40.6% (inactive), the inhibition [11, 43] was 118% and the inhibition [12] was 57.3% (inactive). For the same compound, the inhibition [12, 44] was 56.2%, the inhibition [12, 45] was 38.9% and the inhibition ([13]; at 0.5 µM) was -22.9% (inactive). For the same compound, the inhibition [13, 46] was -18.4%, the inhibition ([13]; cisplatin combination, at 5 µM) was -1.49% and the inhibition [13, 47] was 2.24%. The inhibition ([13]; single agent, at 5 µM) was 11.9%, the inhibition ([14]; at 0.5 µM) was 33.4% (inactive) and the inhibition ([14]; cisplatin combo, at 5 µM) was 75.4%. It also gave an inhibition ([14]; measured here: BGB IC40 combination, at 0.05 µM) of 14.4%, an inhibition [14, 26] of 45.3% and an inhibition ([14]; single agent, at 5 µM) of 63.7%. The inhibition ([15]; at 0.5 µM) was 82.5% (active), the inhibition [15, 23] was 77.3% and the inhibition [15, 24] was 85.1%. The inhibition ([15]; single agent, at 0.05 µM) was 57.8% and the inhibition ([15]; single agent, at 5 µM) was 99.7%.
With `COc1ccc(CCN)cc1O` the period change [16] was 0.08 h (inactive).
For `O=P(O)(NCCCl)NCCCl`, the inhibition [1, 17] was -22.2% (inactive), the inhibition [1, 18] was -18.1% and the inhibition [1, 19] was -19.6%. It also gave an inhibition [1, 20] of -1.01%, an inhibition [1, 21] of -31.9% and an inhibition [1, 22] of -32.1%. For the same compound, the inhibition ([2]; BGB combo, at 5 µM) was -3.04%, the inhibition ([2]; at 0.5 µM) was -31.2% (inactive) and the inhibition ([2]; cisplatin combo, at 5 µM) was -23.7%. The inhibition [2, 23] was -28%, the inhibition [2, 24] was -30.2% and the inhibition ([2]; single agent, at 5 µM) was -43.4%. It also gave an inhibition ([3]; BGB IC20 combo, at 0.005 µM) of -17.4%, an inhibition ([3]; BGB IC40 combo, at 0.005 µM) of -58.7% and an inhibition ([3]; BGB IC40 combo, at 0.05 µM) of -40.4%. For the same compound, the inhibition ([3]; at 0.5 µM) was -24.2% (inactive), the inhibition ([3]; cisplatin combo, at 0.05 µM) was -45.9% and the inhibition ([3]; cisplatin combo, at 0.5 µM) was -25.8%. The inhibition ([3]; cisplatin combo, at 5 µM) was -10.7%, the inhibition [3, 25] was 3.71% and the inhibition ([4]; at 0.5 µM) was -40.6% (inactive). The inhibition [4, 20] was -43.7%, the inhibition [4, 26] was -71.6% and the inhibition [4, 27] was -97.5%. For the same compound, the inhibition ([5]; at 0.5 µM) was -29.6% (inactive), the inhibition [5, 28] was -31.2% and the inhibition [5, 29] was 0.766%. For the same compound, the inhibition [5, 30] was -42.4%, the inhibition [5, 31] was 5.56% and the inhibition ([5]; single agent, at 5 µM) was -6.89%. The inhibition ([6]; at 0.5 µM) was -58.4% (inactive), the inhibition [6, 32] was -43.5% and the inhibition [6, 33] was -12.2%. For the same compound, the inhibition ([7]; at 0.5 µM) was -20.7% (inactive), the inhibition [7, 34] was -26.7% and the inhibition [7, 35] was -18.9%. For the same compound, the inhibition ([8]; at 0.5 µM) was -15.1% (inactive), the inhibition [8, 36] was -6.88% and the inhibition [8, 37] was -8.03%. The inhibition ([9]; at 0.5 µM) was -16.7% (inactive), the inhibition [9, 26] was -19.3% and the inhibition [9, 27] was -26.8%. The inhibition ([10]; at 0.5 µM) was -14.5% (inactive), the inhibition [10, 38] was -12.5% and the inhibition [10, 39] was -5.62%. For the same compound, the inhibition [10, 40] was -16%, the inhibition [10, 41] was -15.6% and the inhibition [11, 42] was -1.33%. The inhibition ([11]; at 0.5 µM) was -15.6% (inactive), the inhibition [11, 43] was -23% and the inhibition [12] was -6.45% (inactive). The inhibition [12, 44] was -2.47%, the inhibition [12, 45] was -6.44% and the inhibition ([13]; at 0.5 µM) was -3.8% (inactive). It also gave an inhibition [13, 46] of 2.29%, an inhibition ([13]; cisplatin combination, at 5 µM) of -12.8% and an inhibition [13, 47] of -21.5%. The inhibition ([13]; single agent, at 5 µM) was -15.7%, the inhibition ([14]; at 0.5 µM) was -17.3% (inactive) and the inhibition ([14]; cisplatin combo, at 5 µM) was 5.67%.
